# Reference: PubChem BioAssay AID1035472 (Broad Institute, 2014)
# Calls of active or inactive are those of the source. How the calls were made is not given here.
# Assay: HepG2 cell cytotoxicity, dose response, cytotoxicity control, dry powder samples (AID 1035472)
# Details: HepG2 viability, ATP luminescence (CellTiter-Glo), 72 h; series mostly up to 100 µM
smiles,measurement,value
Cn1c(NC(=O)c2ccccc2)nc2c3cnccc3ccc21,outcome,inactive
